# High-throughput results from PubChem.
# RBX1-CUL1 inh – inhibitors of human ROC1-CUL1 ubiquitin ligase activity; AID 1347404, 2020; 0.6% of 140,000 active; E3 ubiquitin-protein ligase RBX1 (Homo sapiens) + Cullin-1 (Homo sapiens), P62877+Q13616; in vitro K48 di-Ub FRET, acceptor:donor ratio, 45 min; inhibition, % at 10 µM; in the data active means inhibition above about 25%
# The depositor's hits bear a star. Many of the other results were omitted from the sample, so hits are more common in it than they were.
SMILES,RBX1-CUL1 inh
Cc1cc(C(F)(F)F)n2nc(N)c(N=Nc3ccccc3)c2n1,0
CCOc1ccc(-c2cn3c(n2)sc2cc(C(=O)NCCCN4CCCCC4)ccc23)cc1,-170
COC(=O)c1cc2c(-c3ccccc3)cc3ccccn3c-2c1C(=O)OC,5
CCOC(=O)c1nnn2c1nc(Cl)c1ccccc12,79*
O=C(O)c1ccc(C2Nc3ccccc3-c3nnc(SCc4ccc(Cl)cc4)nc3O2)cc1 (configuration not stated),26*
O=C(CN1C(=O)S/C(=C\c2cccn2-c2cccc(C(=O)O)c2)C1=O)Nc1ccc(Cl)cc1,49*
COc1cccc(/C=C2/C(=O)NC(=O)N(c3cc(C)cc(C)c3)C2=O)c1O,12
COc1cc(/C=N/NC(=O)CSc2nnc(-c3ccc(C)cc3)n2C)ccc1O,27*
COc1cccc(/C=C2\C(=O)N(c3ccccc3)N=C2C)c1OC,-11
Nc1nc(N)c2c(F)cccc2n1,13
CN(Cc1nc2ccc(F)cc2[nH]1)Cc1cn(C)nc1-c1ccccc1F,-5
CCCN(CCC)S(=O)(=O)c1ccc(NC(=O)CC(C)C)cc1,-1
CCC(=O)N1c2ccccc2N=C2CC(C)(C)CC(=O)C2C1c1cccn1C (configuration not stated),-4
Cc1c(C(=O)NCc2ccccc2Cl)sc2nc3n(c(=O)c12)CCCCC3,-5
Cn1cccc1/C=C1/C(=O)ON=C1c1ccccc1,2
CC1=NN(c2ccccc2)C(=O)/C1=C(\C)c1ccc(-c2ccccc2)cc1,-11
Cc1c(/C=C2\C(=N)N3N=C(C(F)(F)F)SC3=NC2=O)c2ccccc2n1Cc1ccc(F)cc1,4
COc1ccc2cccc(/C=C3\C(=O)NN(c4ccc(Cl)c(Cl)c4)C3=O)c2c1,8
COc1ccc(C(=O)ON=C2CCN(Cc3ccccc3)CC2)cc1,6
Cc1nn(C)c(C)c1CCC(=O)NCc1nc(-c2ccc(NC(=O)Cc3ccccc3)cc2)oc1C,39*
COc1ccc(/C=C2/C(=O)NC(=S)N(c3ccccc3)C2=O)cc1C(=O)O,2
CC(C)C(=O)OC1[C@@H](OC(=O)C(C)C)[C@H](OC(=O)C(C)C)C(O)[C@H](OC(=O)C(C)C)[C@H]1OC(=O)C(C)C (some centres not stated),-4
CC(=O)N=C1C(=O)c2ccccc2C(=O)C1NCCOc1ccccc1 (configuration not stated),-4
Cc1[nH]n(-c2ccccc2)c(=O)c1C(c1ccc(C(=O)O)cc1)c1c(C)[nH]n(-c2ccccc2)c1=O,-12
O=C(Oc1ccc(Br)cc1Br)c1ccccc1Cl,-2
SMILES,RBX1-CUL1 inh
CCOc1ccccc1C1CC(=O)Nc2c1ccc1c(O)cccc21 (configuration not stated),0
O=C1/C(=C\c2cccs2)C(c2ccccc2)=NN1c1ccc(Cl)c(Cl)c1,-5
CCc1ccc(CN2CCC(n3cc(CO)nn3)CC2)nc1,3
Brc1nsc(SCSc2nc(Br)ns2)n1,33*
CCOC(=O)[C@@H]1Nc2ccc(Br)cc2[C@@H]2C=CC[C@H]12,2
CC(C)C1=NN2C(=N)/C(=C\c3cn(Cc4cccc5ccccc45)c4ccccc34)C(=O)N=C2S1,9
C[C@@H]1CN(C2(C(=O)NC3CCCC3)Cc3ccccc3C2)C[C@H](C)O1,2
Cc1cc(C)c(S(=O)(=O)Nc2ccccc2[N+](=O)[O-])c(C)c1,9
Oc1ccc(-c2cnc3ccccc3n2)cc1,3
COc1ccc(C2C3=C(CCCC3=O)OC(=N)C2C#N)cc1OCc1ccc(Cl)cc1 (configuration not stated),5
Cc1ccc(C2=NN3C(=N)/C(=C/c4cccc(OCc5ccc(F)cc5)c4)C(=O)N=C3S2)cc1,-7
COC(=O)C1C(c2ccccc2)C(C(=O)OC)S(=O)(=O)C(C(=O)Nc2ccccc2)S1(=O)=O (configuration not stated),14
O=C(c1coc(COc2cccc3cnccc23)n1)N1CCCC1,1
CC1=NN(c2ccc(C)cc2C)C(=O)C1=Nc1ccc(N(C)C)cc1,-4
COC(=O)C(Cc1ccc(O)cc1)N1C(=O)c2c(F)c(F)c(F)c(F)c2C1=O (configuration not stated),19
c1ccc(Nc2nc(Nc3ccccc3)nc(-n3cccn3)n2)cc1,5
Cc1ccc2c(c1)C1CN(C)CCC1N2C(=O)c1cc(Cl)ccc1[N+](=O)[O-] (configuration not stated),2
Cc1cc(/C=C2/SC(=S)N(CC(=O)O)C2=O)c(C)n1-c1ccccc1,16
CN1C2CCC1/C(=C/c1cccn1C)C(=O)/C2=C\c1cccn1C,25*
O=C(O)CCCCCN1C(=O)/C(=C2\SC(=S)N(CCCCCC(=O)O)C2=O)SC1=S,65*
O=C1NC(=Nc2cc(Cl)cc(Cl)c2)S/C1=C\c1ccco1,28*
COCCN(Cc1cccc(-c2nc(C)c(F)c(=O)[nH]2)c1)Cc1cnn(C)c1,2
CC(=O)NS(=O)(=O)c1ccc(-c2ccc(/C=C3/C(=O)NN(c4cccc(C)c4)C3=O)o2)cc1,8
CCOC(=O)C1=C(C)N=c2s/c(=C/c3ccc(C(=O)O)cc3)c(=O)n2C1c1ccc(C(C)C)cc1 (configuration not stated),90*
CC1=C(C#N)c2nc(N)c(C#N)c(C)c2/C1=C\c1ccc(OCc2cccc(C(=O)O)c2)cc1,98*
NS(=O)(=O)c1ccc(NCc2ccccc2OCc2ccccc2F)cc1,-2
